Assay results reported in PubChem BioAssay (Tox21).
Results filed as inconclusive are left out. Unmarked numbers belong to inactive results. The call rests on the fitted dose curve; in most records, active means well fitted cell-killing curve with a large enough effect in the repeat runs; inconclusive means weak or mixed curves; inactive means no such curve, though single readings can be large or run the other way.

assay: qHTS assay to identify small molecule antagonists of the androgen receptor (AR) signaling pathway - cell viability counter screen (AID 743033; further: nearly all actives have a fitted effect of over 45% in size); details: AR-bla HEK293 viability, CellTiter-Glo luminescence, 16 h; series mostly up to 58.5 µM; activity change, negative = cytotoxicity: at the top concentration
On the % scale 0 is the no-effect control and ±100 the full control effect.

SMILES | activity change, negative = cytotoxicity
CCCCCCCCCCCCCCCCCCOS(=O)(=O)O | -1.56%
C1CCCNCCC1 | -13.7%
COC(=O)C1=C(C)NC(COC(N)=O)=C(C(=O)OC(C)C)C1c1cccc(Cl)c1Cl (configuration not stated) | -29.5%
CC1=CCCC(C)(C)C12CCC(C)O2 (configuration not stated) | 1.15%
C=C(C)C(=O)OCCO | 2.48% [at 78.9 µM]
OC(CN1CCC(Cc2ccc(F)cc2)CC1)c1ccc(Cl)cc1 (configuration not stated) | -0.158%
c1ccc(-c2ccccn2)nc1 | 0.354%
O=S(c1cc(Cl)cc(Cl)c1O)c1cc(Cl)cc(Cl)c1O | -2.86%
O=[N+]([O-])c1ccc(NCCO)c(OCCO)c1 | 9.39%
C[N+](C)(C)CCOC(=O)CCC(=O)OCC[N+](C)(C)C | -3.65%
COC(C)OC | 0.629%
CC(=O)c1ccc2c(c1)N(CCCN(C)C)c1ccccc1S2 | 2.28% [at 27 µM]
CN(C)CCN(Cc1ccc(Cl)cc1)c1ccccn1 | -6.79% [at 27 µM]
CCCCCCCCCCCCN1CCCCCC1=O | -21.3%
C#CCN(C)CCCOc1ccc(Cl)cc1Cl | -15.7%
Cc1cc(N)c2cc(NC(=O)Nc3ccc4nc(C)cc(N)c4c3)ccc2n1 | -13.2%
CCCCOC(=O)CCCCCCCC(=O)OCCCC | 5.86%
CC(CC=O)c1ccccc1 (configuration not stated) | -2.1%
CCCCC(=O)OCC(=O)[C@H]1[C@H](C)C[C@H]2[C@@H]3C[C@H](F)C4=CC(=O)C=C[C@]4(C)[C@@]3(F)[C@@H](O)C[C@@]21C | -11.2%
CCN(CC)CCNC(=O)c1cc(Br)c(N)cc1OC | 3.49%
CCCCCCCCCOS(=O)(=O)O | -7.04%
O=C(c1ccc(F)cc1)C1CCN(CCn2c(=S)[nH]c3ccccc3c2=O)CC1 | -24.2%
